Active and inactive are the calls of the source.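 How the source made its calls: active means visual image review flags a hit and inhibition of aggregation exceeds 20%; inconclusive means visual hit but inhibition at or below 20%; inactive means no hit on visual image review.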
assay: reduction of polyQ htt aggregates in cells – imaging, exon1htt(103Q)mCFP cells, high-content imaging, primary screen (AID 483); conditions: exon1htt(103Q)mCFP cell line, aggregate imaging, at 2 µM; inhibition of aggregation: stronger effect = higher value; nuclei count: measured here: cell count, toxicity;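 further: compound exposure lasted 3 days before fixation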;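 on nuclei count: percent of the per-plate median nuclei count of sample wells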

SMILES	nuclei count [%]	inhibition of aggregation
CCOC(=O)c1c(-c2cccs2)csc1NC(=O)CCCC(=O)O	110	-5% (inactive)
Fc1ccc(-c2cnc[nH]2)cc1	64.4	-41% (inactive)
CCOC(=O)c1[nH]c2ccc(Br)cc2c1NC(=O)CNC	113	-0.9% (inactive)
COc1ccc(C2(CN(C(C)=O)C(C)=O)CCCC2)cc1OC	109	6.8% (inactive)
COc1ccccc1C1C(C#N)=C(N)Oc2cc(C)n(Cc3ccccn3)c(=O)c21 (stereo not drawn)	99.3	12% (inactive)
Cc1ccc(C(=O)/C=C/Nc2cccc(O)c2)cc1	106	-12% (inactive)
O=C(C1CC1(c1ccccc1)c1ccccc1)N1CCOCC1 (stereo not drawn)	80.6	13.6% (inactive)
COC(=O)CNC(=O)c1c(C)cc(=O)oc1C	110	1.6% (inactive)
COc1ccc(CCn2c(=N)c(C(=O)NCc3ccco3)cc3c(=O)n4ccccc4nc32)cc1	94.4	-10% (inactive)
Nc1nc(NC(=O)c2cccs2)nn1-c1ccccc1	104	2.6% (inactive)
Cc1c(O)c(CN2CCCC(C)C2)cc2c3c(c(=O)oc12)CCC3 (stereo not drawn)	102	-0.7% (inactive)
COc1ccc(CCn2c(=N)c(C#N)cc3c(=O)n4ccccc4nc32)cc1	100	-0.9% (inactive)
Cn1c(SCC(=O)N2CCOCC2)nnc1-c1cccc(NC(=O)c2ccccc2F)c1	115	-17.6% (inactive)
O=C(NC1CCS(=O)(=O)C1)c1c(NC(=O)C2COc3ccccc3O2)sc2c1CCCC2 (stereo not drawn)	97.6	3% (inactive)
COC(=O)C(NC(C)=O)(Nc1nc2ccc(S(C)(=O)=O)cc2s1)C(F)(F)F (stereo not drawn)	102	3.4% (inactive)
COc1ccc2c(c1)C1(C)CC(C)(C)N2C(=O)N1c1ccccc1 (stereo not drawn)	111	-18.9% (inactive)
CCCCCn1c2nc3ccccc3nc2c2c(=O)n(CC(C)C)cnc21	105	14.3% (inactive)
Nc1nnnn1/N=C/c1ccccn1	98.2	-8.1% (inactive)
Cc1nnc2n(-c3ccccc3)c(=O)c3c4c(sc3n12)CCCC4	95.5	8% (inactive)
CCc1nc2sc3c(c2c(=O)o1)CCCC3	104	-11.4% (inactive)

SMILES	nuclei count [%]	inhibition of aggregation
CCOC(=O)CNC(=O)Nc1ccccc1C(=O)OC	83.8	-5.8% (inactive)
COc1ccc(C(=O)NCCCCCC(=O)O)cc1OC	93	12.2% (inactive)
CCOC(=O)C1=C(CSc2nc(C)cc(C)c2C#N)OC(N)=C(C#N)C1c1cccs1 (stereo not drawn)	102	-14.2% (inactive)
COc1cc(NC(=O)NC(C)(C(F)(F)F)C(F)(F)F)cc(OC)c1OC	83	-0.5% (inactive)
COC(=O)C(NC(C)=O)(Nc1ccccn1)C(F)(F)F (stereo not drawn)	111	12.2% (inactive)
CC1(C)CNC(=O)c2sc(N3CCOCC3)nc2C1	76.6	-17.3% (inactive)
CCOC(=O)c1ccc(CC2S/C(=C(\C#N)C(C)=O)NC2=O)cc1 (stereo not drawn)	100	-13.4% (inactive)
CC(=Nc1cccc(O)c1)c1sc2ccccc2c1O	96.4	-13% (inactive)
COc1cccc(N2C(=O)C(O)=C(C(C)=O)C2c2ccc(OC)c(OC)c2)c1 (stereo not drawn)	104	14% (inactive)
O=S(=O)(c1ccc2ccccc2c1)N(CC(O)CN1CCOCC1)c1ccccc1 (stereo not drawn)	113	-10.4% (inactive)
Cc1c(O)c(CN2CCCCC2)cc2c3c(c(=O)oc12)CCC3	106	2.7% (inactive)
O=S(=O)(NCc1cccnc1)c1cccc2nsnc12	125	-2.4% (inactive)
Cc1cc(O)c(C(C)C)cc1N=C1CSC(=O)N1	60.9	10.4% (inactive)
Cc1nc2sc(C#N)c(N)c2c2c1CCCC2	3.6	-143% (inactive)
N#C/C(C(=O)N1CCOCC1)=C1/SC(Cc2ccccc2)C(=O)N1c1ccccc1 (stereo not drawn)	105	18.9% (inactive)
CN(CC(O)COc1ccc(OCC(O)CN(C)C2CCCCC2)cc1)C1CCCCC1 (stereo not drawn)	67	-434% (inactive)
Cn1c(=O)[nH]c(=O)c2c1nc(N(CCO)Cc1ccccc1)n2Cc1ccccc1Cl	139	-19.3% (inactive)
Cc1nn(-c2ccccc2)c2c1C(=O)NC(=O)C(C)(C)C2	105	9.8% (inactive)
Cc1ccc(-n2ncc3c(N4CCN(c5ccccc5)CC4)ncnc32)c(C)c1	113	-1.5% (inactive)

From PubChem BioAssay
